TDP1 cell CPT = qHTS for Inhibitors of human tyrosyl-DNA phosphodiesterase 1 (TDP1): qHTS in cells in presence of CPT | chicken DT40 Tdp1-/-;hTDP1 cells + 20 nM CPT, ATP luminescence, 48 h | Potency, µM (highest dose often 46.2 µM), without a hit: at the top dose activity change, negative = growth inhibition, actives largely listed as inhibitors | actives 12% (n = 420,000); also: % is scaled to controls: 0 for no effect and ±100 for the full control effect; nearly all actives have a fitted effect of over 55% in size
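Cell growth measured by CellTiter-Glo luminescence after a minimum 48 h, 37 C compound exposure with 20 nM CPT in Tdp1-knockout DT40 cells stably expressing hTDP1, seeded 400/well; qHTS titration format.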
DT40 TDP1 no CPT = qHTS for Inhibitors of human tyrosyl-DNA phosphodiesterase 1 (TDP1): qHTS in cells in absence of CPT | Potency, µM (series often up to 46.2 µM), without a hit: top-dose activity change, negative = growth inhibition, actives largely listed as inhibitors | actives 15% (n = 420,000) | DT40 Tdp1-/- hTDP1 cells, no CPT, ATP luminescence, 48 h; also: % is scaled to controls: 0 for no effect and ±100 for the full control effect; nearly all actives have a fitted effect of over 55% in size
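Cells were dispensed at 400 per well, compounds added by pin tool, plates incubated ≥48 hr at 37 °C, then CellTiter-Glo added for 30 min at room temperature before luminescence reading. Line: DT40 Tdp1-/- complemented with hTDP1; camptothecin omitted.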
TGFb SMAD3 inh = qHTS for Inhibitors of TGF-b; HepG2 CAGA-GFP TGF-b/SMAD3 reporter, GFP fluorescence, 18 h; TGF-beta stimulated, 500 pg/mL final; Potency, µM (doses to about 46.1 µM), for inactives: at the top dose activity, negative = inhibition, actives largely listed as inhibitors; actives 1.2% (n = 410,000); AID 588855, 2011; also: % is scaled to controls: 0 for no effect and ±100 for the full control effect; nearly all actives have a fitted effect of over 65% in size
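HEPG2 CAGA-GFP reporter cells (1000/well, DMEM with 1% FBS) received compounds, then recombinant TGF-beta at 500 pg/mL final for 18 hours at 37 degrees C. Per-cell GFP summed per well was normalised to unstimulated and stimulated DMSO controls before curve fitting.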
HT1080 IDH1KD tx = qHTS for induction of synthetic lethality in tumor cells producing 2HG: qHTS for the HT-1080-IDH1KD cell line; HT-1080 IDH1 knockdown viability, ATP luminescence, 48 h; Potency, µM (doses to about 46.1 µM), without a hit: at the top dose activity, negative = toxicity, hits mostly cytotoxic; actives 2% (n = 360,000); AID 686971, 2013;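 also: 0% = DMSO wells and -100% = cell-free medium wells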
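Viability of IDH1-knockdown HT-1080 fibrosarcoma cells was assessed by CellTiter-Glo after 48 h at 37 °C with titrated compound; concentration-effect curves were classified by fit quality and response size.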
HT1080NT lethal = qHTS for induction of synthetic lethality in tumor cells producing 2HG: qHTS for the HT-1080-NT fibrosarcoma cell line | HT-1080-NT fibrosarcoma viability, CellTiter-Glo ATP luminescence, 48 h | Potency, µM (series often up to 46.1 µM), without a hit: top-dose activity, negative = less viability, most hits filed as cytotoxic | actives 1.6% (n = 360,000) | AID 686970, 2013;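 also: NT is the 2HG producing partner of a matched IDH1 knockdown line; 0% = DMSO-treated cells and -100% = media-only wells without cells; nearly all actives have a fitted effect of over 55% in size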
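750 cells/well, RPMI + 5% FBS; 2 h settle, compound pin-transfer, 48 h at 37 degrees C. CellTiter-Glo 10 min RT, luminescence. Normalized to DMSO and media-only wells.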
HepG2 tox = qHTS for Inhibitors of TGF-b: Cytotox Counterscreen | Potency, µM (titrated, usually from 46.1 µM), for the others: top-dose activity change, negative = cytotoxicity, hits mostly cytotoxic | AID 588856, 2011 | HepG2 CAGA-GFP viability, ATP luminescence, 18 h | actives 0.76% (n = 410,000)
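CellTiter-Glo luminescence gave cytotoxicity after 18 hours at 37 degrees C. The cells were HepG2 CAGA-GFP in 1% FBS DMEM, stimulated with 500 pg/mL TGF-beta after compound addition. %Activity was normalised to no-cell wells (complete cell-killing) and DMSO (no toxicity), and curves were fitted and classified.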
An asterisk follows results filed as active; ? = inconclusive; . = not tested or not shown; [ ] = remark or other dose. Sampled rows, rich in hits. Any-hit rate of the full collection: about 17%. Calls follow the shape of the dose curve; as a rule, active = well fitted curve in the direction sought with a large enough effect; inconclusive = small, poorly fitted or top-dose-only effect, or another doubt; inactive = no such curve, though single readings can be large; an effect the other way counts as inactive or inconclusive. Potency is read from the fitted curve at half-maximal effect.

SMILES	TDP1 cell CPT	DT40 TDP1 no CPT	TGFb SMAD3 inh	HT1080 IDH1KD tx	HT1080NT lethal	HepG2 tox
COc1ccc(C(CNC(=O)CCNS(=O)(=O)c2ccc(Br)cc2)N2CCCC2)cc1 (configuration not stated)	?	?	0.5%	1.1%	-0.2%	-21.9%
COc1ccc(C(=O)NC(=S)Nc2ccc(N3CCOCC3)c(Cl)c2)cc1[N+](=O)[O-]	13µM*	20.6µM*	-12.5%	0.3%	-1.3%	1.4%
NC(=O)[C@@H]1CC2(CC(c3cccc(NC(=O)CC(c4ccccc4)c4ccccc4)c3)=NO2)CN1C(=O)COc1ccc(Cl)cc1 (some centres not stated)	18.4µM*	?	?	-8.6%	-22.0%	-46.6%
c1ccc(COc2ccc(-c3cc4nc(NCCOc5ccccc5)ccn4n3)cc2)cc1	23.1µM*	?	-0.4%	-21.2%	-25.5%	-47.7%
CCOC(=O)Cc1csc(NC(=O)Nc2ccc(F)cc2)n1	?	18.4µM*	3.6%	-10.5%	-19.6%	-2.7%
Cc1ccc(N2CCN(C(=O)CCS(=O)(=O)c3cc4c(cc3Cl)NC(=O)CO4)CC2)c(C)c1	23.1µM*	20.6µM*	?	.	.	-30.4%
Cc1cc(C(=O)NCc2nc(-c3cccc(NC(=O)c4ccccc4)c3)oc2C)nc(C)n1	-4.4%[9.04 µM]	-18.1%	.	.	.	.
Cc1cc(C(=O)Nc2ccc(Br)cn2)sc1C	-17.2%	-12.0%	-0.4%	-5.8%	-1.7%	-40.9%
CC(=O)NC12CC3CC(C1)CC(C(=O)N(C)CC(=O)Nc1ccccc1Cl)(C3)C2	13.7%	-24.6%	?	2.7%	1.6%	-20.2%
CCc1ccc(C(=O)c2cn(CC(=O)Nc3ccc4c(c3)OCCO4)c3ccc(F)cc3c2=O)cc1	-20.1%	-17.6%	12.3%	.	.	8.5%
Cc1ccc(C(C)C)c(OCc2ccc(-c3nnco3)cc2)c1	16.4µM*	20.6µM*	-26.1%	?	?	-43.0%
CCCCN(Cc1ccccc1)S(=O)(=O)c1cc2c(cc1Br)CC(C)N2C(C)=O (configuration not stated)	18.4µM*	18.4µM*	?	-13.4%	-9.9%	6.2%

Source: PubChem (National Center for Advancing Translational Sciences (NCATS))
